Results filed as inconclusive are left out. The source made the active and inactive calls. Calls follow the shape of the dose curve; as a rule, active = well fitted curve in the direction sought with a large enough effect in the repeat runs; inconclusive = weak or mixed curves; inactive = no such curve, though single readings can be large; an effect the other way counts as inactive or inconclusive.
Columns and labels:
[1] = qHTS RealTime-Glo MT Cell Viability Assay in HEK293 cells - 0 hour (AID 1224880); also: nearly all actives have a fitted effect of over 45% in size; also: potency is read from the fitted curve at half-maximal effect; as to activity change, negative = cytotoxicity: top concentration of the series differs between compounds
How it was run: (§1)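 Real-time viability in HEK293: signal arises when living cells convert a prosubstrate for NanoLuc in the medium, so luminescence tracks viable cell number. Compound (23 nL, DMSO) added 5 h post-seeding; kinetic reads at 0–40 h, 37 C.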

[2] = A CellTox Green Cytotoxicity Assay to monitor cytotoxicity in HEK293 cells - 32 hour (AID 1224881); also: nearly all actives have a fitted effect of over 40% in size
How it was run: (§2)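 Cells (HEK293, 600/well) and dye reagent are dispensed together. After 5 h at 37 C, 23 nL compound is pinned in. Plates stay at 37 C for 40 h with fluorescence read at 0h, 8h, 16h, 24h, 32h and 40h.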

[3] = A CellTox Green Cytotoxicity Assay to monitor cytotoxicity in HepG2 cells - 0 hour (AID 1224882); also: nearly all actives have a fitted effect of over 35% in size
How it was run: (§3)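 Cells and non-lytic dye reagent are dispensed together (600 HepG2 cells/well) and incubated 5 h before DMSO compound transfer. Kinetic fluorescence is then recorded in the same wells during 40 h at 37 C.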

[4] = A CellTox Green Cytotoxicity Assay to monitor cytotoxicity in HepG2 cells - 32 hour (AID 1224883); also: nearly all actives have a fitted effect of over 50% in size
How it was run: as §3

[5] = A CellTox Green Cytotoxicity Assay to monitor cytotoxicity in HEK293 cells - 8 hour (AID 1224884); also: nearly all actives have a fitted effect of over 35% in size
How it was run: as §2

[6] = qHTS RealTime-Glo MT Cell Viability Assay in HEK293 cells - 24 hour (AID 1224886); also: top concentration of the series differs between compounds; nearly all actives have a fitted effect of over 50% in size
How it was run: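 Viability tracked continuously by luminescence as live cells reduce a prosubstrate for NanoLuc; HEK293 cells preincubated 5 h, compound-treated at 37 C, and read at 0, 8, 16, 24, 32 and 40 h.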

[7] = qHTS RealTime-Glo MT Cell Viability Assay in HEK293 cells - 8 hour (AID 1224887); also: top concentration of the series differs between compounds; nearly all actives have a fitted effect of over 50% in size
How it was run: as §1

[8] = A CellTox Green Cytotoxicity Assay to monitor cytotoxicity in HEK293 cells - 16 hour (AID 1224888); also: nearly all actives have a fitted effect of over 35% in size
How it was run: as §2

[9] = qHTS RealTime-Glo MT Cell Viability Assay in HepG2 cells - 0 hour (AID 1224889); also: nearly all actives have a fitted effect of over 50% in size; also: potency is read from the fitted curve at half-maximal effect
How it was run: (§4)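 Viability was tracked continuously by NanoLuc luminescence from prosubstrate reduced by living HepG2 cells, at successive time points over 40 h of compound exposure. Cells with reagent were preincubated 5 h at 37 °C before compound addition.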

[10] = qHTS RealTime-Glo MT Cell Viability Assay in HepG2 cells - 16 hour (AID 1224885); also: nearly all actives have a fitted effect of over 50% in size
How it was run: as §4
% is scaled to controls: 0 for no effect and ±100 for the full control effect.

c1ccc([C@H]2CN3CCSC3=N2)cc1
inactive: Potency [1] | Potency [2] | Potency [3] | Potency [4] | Potency [5] | Potency [6] | Potency [7] | Potency [8] | Potency [9]

CC(=O)OCC(CCn1cnc2cnc(N)nc21)COC(C)=O
inactive: Potency [1] | Potency [2] | Potency [3] | Potency [4] | Potency [5] | Potency [10] | Potency [6] | Potency [8] | Potency [9]

CCOC(=O)C(=O)OCC
inactive: Potency [1] | Potency [2] | Potency [3] | Potency [4] | Potency [5] | Potency [6] | Potency [7] | Potency [8] | Potency [9]

O=[N+]([O-])c1ccc(F)cc1F
inactive: Potency [1] | Potency [2] | Potency [3] | Potency [4] | Potency [5] | Potency [6] | Potency [7] | Potency [8] | Potency [9]

CC(=O)Nc1ccc(S(N)(=O)=O)cc1
inactive: Potency [1] | Potency [2] | Potency [3] | Potency [4] | Potency [5] | Potency [6] | Potency [7] | Potency [8] | Potency [9]

COc1nc(N)nc2c1ncn2[C@@H]1O[C@H](CO)[C@@H](O)[C@@H]1O
inactive: Potency [1] | Potency [2] | Potency [3] | Potency [4] | Potency [5] | Potency [6] | Potency [7] | Potency [8] | Potency [9]

CC(=O)OCC(=O)[C@@]1(O)CCC2C3CCC4=CC(=O)CC[C@]4(C)C3[C@@H](O)C[C@@]21C (some centres not stated)
inactive: Potency [2] | Potency [3] | Potency [4] | Potency [5] | Potency [6] | Potency [7] | Potency [8]
active: Potency [1] 8.49 µM | Potency [9] 2.39 µM

OC(CCN1CCCCC1)(c1ccccc1)C1CC2C=CC1C2 (configuration not stated)
inactive: Potency [1] | Potency [2] | Potency [3] | Potency [4] | Potency [5] | Potency [10] | Potency [6] | Potency [8] | Potency [9]

C/C=C(\C)C#N
inactive: Potency [1] | Potency [2] | Potency [3] | Potency [4] | Potency [5] | Potency [6] | Potency [7] | Potency [8] | Potency [9]

NS(=O)(=O)c1cc2c(cc1Cl)NC(C1CC3C=CC1C3)NS2(=O)=O (configuration not stated)
inactive: Potency [1] | Potency [2] | Potency [3] | Potency [4] | Potency [5] | Potency [10] | Potency [6] | Potency [8] | Potency [9]

CCC(C)S (configuration not stated)
inactive: activity change, negative = cytotoxicity [1] 2.99% [at 2.72 µM] | cytotoxicity increase [2] 1.61% [at 2.72 µM] | cytotoxicity [3] -2.37% [at 2.72 µM] | cytotoxicity increase [4] 1.17% [at 2.72 µM] | cytotoxicity increase [5] 0.141% [at 2.72 µM] | activity change, negative = cytotoxic [10] -0.5% [at 2.72 µM] | activity change, negative = cytotoxicity [6] 1.35% [at 2.72 µM] | activity change [8] 1.7% [at 2.72 µM, stronger effect = higher value] | activity change, negative = cytotoxicity [9] 5.41% [at 2.72 µM]

O=C1OC(=O)C2CCCCC12 (configuration not stated)
inactive: Potency [1] | Potency [2] | Potency [3] | Potency [4] | Potency [5] | Potency [6] | Potency [7] | Potency [8] | Potency [9]

CC(C)(C)NCCNC(C)(C)C
inactive: Potency [1] | Potency [2] | Potency [3] | Potency [4] | Potency [5] | Potency [6] | Potency [7] | Potency [8] | Potency [9]

CCc1ccc(O)c(OC)c1
inactive: Potency [1] | Potency [2] | Potency [3] | Potency [4] | Potency [5] | Potency [10] | Potency [6] | Potency [8] | Potency [9]

CC(C)CNCC(C)C
inactive: Potency [1] | Potency [2] | Potency [3] | Potency [4] | Potency [5] | Potency [6] | Potency [7] | Potency [8] | Potency [9]

NC(CSCC(=O)O)C(=O)O (configuration not stated)
inactive: Potency [1] | Potency [2] | Potency [3] | Potency [4] | Potency [5] | Potency [10] | Potency [6] | Potency [8] | Potency [9]

Cc1sccc1Br
inactive: Potency [1] | Potency [2] | Potency [3] | Potency [4] | Potency [5] | Potency [10] | Potency [6] | Potency [8] | Potency [9]

NC(=O)c1ccc([N+](=O)[O-])cc1
inactive: Potency [1] | Potency [2] | Potency [3] | Potency [4] | Potency [5] | Potency [10] | Potency [6] | Potency [8] | Potency [9]

COC(=O)c1cc(C(=O)OC)cc(S(=O)(=O)O)c1
inactive: Potency [1] | Potency [2] | Potency [3] | Potency [5] | Potency [10] | Potency [6] | Potency [7] | Potency [8] | Potency [9]

Cc1cccn2c(=O)c(-c3nnn[nH]3)cnc12
inactive: activity change, negative = cytotoxicity [1] 7.45% [at 15.8 µM] | Potency [2] | cytotoxicity [3] 0.312% [at 15.8 µM] | cytotoxicity increase [5] 9.95% [at 15.8 µM] | activity change, negative = cytotoxic [10] -6.35% [at 15.8 µM] | activity change, negative = cytotoxicity [6] 2.84% [at 15.8 µM] | activity change, negative = cytotoxicity [7] -0.563% [at 15.8 µM] | activity change [8] 17.3% [at 15.8 µM, stronger effect = higher value] | activity change, negative = cytotoxicity [9] -3.79% [at 15.8 µM]

CC(C(=O)O)c1ccc(CC2CCCC2=O)cc1 (configuration not stated)
inactive: Potency [1] | Potency [2] | Potency [3] | Potency [5] | Potency [10] | Potency [6] | Potency [7] | Potency [8] | Potency [9]

COC(C)(C)CCCC(C)CC=O (configuration not stated)
inactive: Potency [1] | Potency [2] | Potency [3] | Potency [5] | Potency [10] | Potency [6] | Potency [7] | Potency [8] | Potency [9]

CC1(C)CO[C@@H](CC(=O)O)CN1
inactive: Potency [1] | Potency [2] | Potency [3] | Potency [4] | Potency [5] | Potency [6] | Potency [7] | Potency [8] | Potency [9]

— PubChem BioAssay (Tox21)
